Experimental findings from article PMC7862700, “An all-to-all approach to the identification of sequence-specific readers for epigenetic DNA modifications on cytosine” are described below.

Common to all, as to test: DAPPL (digital affinity profiling via proximity ligation, sequencing); 10 mM Tris-HCl pH 7.5, 50 mM NaCl, 1 mM DTT, 4% glycerol, room temperature, 30 min; GST-TFs on glutathione beads, 16-mer random dsDNA library, 0.1% formaldehyde crosslink after washing; high values mean tight binding
One assay concerns the target SPIB (Homo sapiens, UniProt Q01892 1-262). To be noted: protein: recombinant; tags: N-terminal GST; dsDNA, one strand shown. In a few lines:
(§1)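 Human transcription factors were made in yeast as GST fusions, captured on glutathione beads and barcoded with DNA. With a tag-only sample included, the pool was incubated with 200 nmole of a random double-stranded 16-mer DNA library in Tris/NaCl/DTT/glycerol buffer at room temperature for 30 min, then crosslinked with 0.1% formaldehyde after washing, ligated by proximity, amplified and sequenced. For binding signal, each hexamer's read frequency for a factor is divided by its frequency for the tag-only sample.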

The next assay concerns the target HSF1 (Homo sapiens, UniProt Q00613 1-529). The settings on record: protein: recombinant; tags: N-terminal GST; chain copies: 3; dsDNA, one strand shown. The procedure, abridged:
as §1

The next assay has as its target T1, SPIC (Homo sapiens, UniProt Q8N5J4 1-248).
T1 sequence: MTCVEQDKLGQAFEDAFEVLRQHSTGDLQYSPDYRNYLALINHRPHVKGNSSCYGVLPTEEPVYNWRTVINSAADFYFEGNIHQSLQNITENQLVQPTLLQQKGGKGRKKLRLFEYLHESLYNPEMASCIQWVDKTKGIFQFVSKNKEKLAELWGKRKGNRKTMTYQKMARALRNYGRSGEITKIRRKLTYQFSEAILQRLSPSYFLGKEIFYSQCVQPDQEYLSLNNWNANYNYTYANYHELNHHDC
To be noted: protein: recombinant; tags: N-terminal GST; dsDNA, one strand shown. In a few lines: as §1

A further assay has as its target ELF4 (Homo sapiens, UniProt Q99607 1-663). To be noted: protein: recombinant; tags: N-terminal GST; dsDNA, one strand shown. The procedure, abridged: as §1
The target in the next assay is T2, ETV2 (Homo sapiens, UniProt O00321 1-342).
T2 sequence: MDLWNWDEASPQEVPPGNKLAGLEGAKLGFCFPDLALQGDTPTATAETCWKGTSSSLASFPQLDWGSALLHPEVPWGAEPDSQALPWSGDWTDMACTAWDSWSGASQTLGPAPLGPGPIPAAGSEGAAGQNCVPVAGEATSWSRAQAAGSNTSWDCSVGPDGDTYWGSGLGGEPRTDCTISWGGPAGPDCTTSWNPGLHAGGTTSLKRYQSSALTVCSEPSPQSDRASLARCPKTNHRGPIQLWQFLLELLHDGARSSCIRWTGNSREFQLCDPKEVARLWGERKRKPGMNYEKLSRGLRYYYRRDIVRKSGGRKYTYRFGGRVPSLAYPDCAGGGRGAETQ
To be noted: protein: recombinant; tags: N-terminal GST; dsDNA, one strand shown. The procedure, abridged:
as §1

For a further assay, the target named is T3, ELF3 (Homo sapiens, UniProt P78545 1-371).
T3 sequence: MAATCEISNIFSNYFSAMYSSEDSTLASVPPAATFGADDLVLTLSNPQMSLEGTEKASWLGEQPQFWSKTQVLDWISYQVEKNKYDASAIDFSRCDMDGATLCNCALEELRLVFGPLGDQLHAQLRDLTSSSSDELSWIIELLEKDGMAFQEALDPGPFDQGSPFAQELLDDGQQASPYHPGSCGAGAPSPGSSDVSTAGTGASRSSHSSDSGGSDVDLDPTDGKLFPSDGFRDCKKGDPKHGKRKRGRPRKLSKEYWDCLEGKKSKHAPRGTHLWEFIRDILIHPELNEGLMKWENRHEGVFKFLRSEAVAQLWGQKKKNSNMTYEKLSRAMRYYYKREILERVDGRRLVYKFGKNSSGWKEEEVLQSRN
The settings on record: protein: recombinant; tags: N-terminal GST; dsDNA, one strand shown. In a few lines: as §1

The target in another assay is CRX (Homo sapiens, UniProt O43186 1-299). The settings on record: protein: recombinant; tags: N-terminal GST; dsDNA, one strand shown. The procedure, abridged:
as §1

The target of a further assay is ETV1 (Homo sapiens, UniProt P50549 1-477). The settings on record: protein: recombinant; tags: N-terminal GST; dsDNA, one strand shown. The procedure, abridged: as §1
Chain of ETV1 (P50549 whole entry): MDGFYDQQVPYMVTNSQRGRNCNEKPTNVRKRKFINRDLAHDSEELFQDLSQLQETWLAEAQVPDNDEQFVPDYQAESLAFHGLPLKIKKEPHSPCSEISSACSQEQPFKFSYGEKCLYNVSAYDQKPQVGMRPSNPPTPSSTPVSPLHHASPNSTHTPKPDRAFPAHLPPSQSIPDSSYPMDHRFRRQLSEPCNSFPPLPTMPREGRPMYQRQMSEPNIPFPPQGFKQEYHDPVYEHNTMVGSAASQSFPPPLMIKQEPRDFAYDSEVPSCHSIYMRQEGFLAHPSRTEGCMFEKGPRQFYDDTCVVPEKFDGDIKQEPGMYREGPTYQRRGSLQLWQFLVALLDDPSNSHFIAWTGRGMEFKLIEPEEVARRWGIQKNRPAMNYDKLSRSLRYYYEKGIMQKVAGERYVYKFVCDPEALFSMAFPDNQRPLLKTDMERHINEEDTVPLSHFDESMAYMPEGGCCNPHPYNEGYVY
A further assay concerns the target T4, ETV3L (Homo sapiens, UniProt Q6ZN32 1-361).
T4 sequence: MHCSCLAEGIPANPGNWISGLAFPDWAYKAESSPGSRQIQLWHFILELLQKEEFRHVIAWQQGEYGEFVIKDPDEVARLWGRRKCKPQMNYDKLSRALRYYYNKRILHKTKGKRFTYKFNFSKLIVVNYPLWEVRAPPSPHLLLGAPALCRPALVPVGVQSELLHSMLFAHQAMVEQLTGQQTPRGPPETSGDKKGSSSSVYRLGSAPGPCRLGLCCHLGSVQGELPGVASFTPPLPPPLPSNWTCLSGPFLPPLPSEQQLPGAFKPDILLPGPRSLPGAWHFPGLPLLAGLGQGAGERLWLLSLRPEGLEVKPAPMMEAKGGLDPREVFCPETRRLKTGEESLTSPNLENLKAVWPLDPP
To be noted: protein: recombinant; tags: N-terminal GST; dsDNA, one strand shown. In a few lines:
as §1

For another assay, the target named is T5, ETS2 (Homo sapiens, UniProt P15036 1-469).
T5 sequence: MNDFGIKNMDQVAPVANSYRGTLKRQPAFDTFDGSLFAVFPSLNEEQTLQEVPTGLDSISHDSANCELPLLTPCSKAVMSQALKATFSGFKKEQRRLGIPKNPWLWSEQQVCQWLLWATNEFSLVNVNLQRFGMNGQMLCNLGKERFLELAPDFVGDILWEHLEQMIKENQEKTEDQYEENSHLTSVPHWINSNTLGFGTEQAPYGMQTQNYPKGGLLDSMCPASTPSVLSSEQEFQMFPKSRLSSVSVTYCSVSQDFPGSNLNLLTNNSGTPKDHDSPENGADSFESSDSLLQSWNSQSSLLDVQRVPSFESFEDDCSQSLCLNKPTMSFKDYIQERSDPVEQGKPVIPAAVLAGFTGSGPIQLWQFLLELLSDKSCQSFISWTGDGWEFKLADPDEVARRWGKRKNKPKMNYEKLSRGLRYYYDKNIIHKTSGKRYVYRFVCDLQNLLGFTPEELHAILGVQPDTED
To be noted: protein: recombinant; tags: N-terminal GST; dsDNA, one strand shown. The procedure, abridged: as §1

A further assay concerns the target T6, SPDEF (Homo sapiens, UniProt O95238 1-335).
T6 sequence: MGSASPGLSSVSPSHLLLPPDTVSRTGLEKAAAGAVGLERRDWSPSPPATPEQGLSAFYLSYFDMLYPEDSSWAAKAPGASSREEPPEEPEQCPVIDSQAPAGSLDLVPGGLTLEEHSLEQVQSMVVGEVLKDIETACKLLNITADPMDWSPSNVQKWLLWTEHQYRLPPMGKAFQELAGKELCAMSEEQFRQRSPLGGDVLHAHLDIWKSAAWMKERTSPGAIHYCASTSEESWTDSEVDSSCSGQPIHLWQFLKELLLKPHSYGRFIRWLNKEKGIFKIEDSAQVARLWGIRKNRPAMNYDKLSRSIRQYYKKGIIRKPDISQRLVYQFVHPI
To be noted: protein: recombinant; tags: N-terminal GST; dsDNA, one strand shown. In a few lines:
as §1

The target of another assay is T7, ETV7 (Homo sapiens, UniProt Q9Y603 1-341).
T7 sequence: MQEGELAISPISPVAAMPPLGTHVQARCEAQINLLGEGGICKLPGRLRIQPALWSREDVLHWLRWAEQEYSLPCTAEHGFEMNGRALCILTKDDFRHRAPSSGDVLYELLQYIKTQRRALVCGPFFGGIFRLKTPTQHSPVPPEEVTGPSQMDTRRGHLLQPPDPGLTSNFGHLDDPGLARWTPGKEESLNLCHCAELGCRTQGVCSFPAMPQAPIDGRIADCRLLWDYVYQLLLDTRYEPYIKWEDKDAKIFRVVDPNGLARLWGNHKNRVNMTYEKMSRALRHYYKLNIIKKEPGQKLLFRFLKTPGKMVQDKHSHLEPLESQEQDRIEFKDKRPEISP
The settings on record: protein: recombinant; tags: N-terminal GST; dsDNA, one strand shown. The procedure, abridged:
as §1

For another assay, the target named is T8, ETV3 (Homo sapiens, UniProt P41162-2 1-143).
T8 sequence: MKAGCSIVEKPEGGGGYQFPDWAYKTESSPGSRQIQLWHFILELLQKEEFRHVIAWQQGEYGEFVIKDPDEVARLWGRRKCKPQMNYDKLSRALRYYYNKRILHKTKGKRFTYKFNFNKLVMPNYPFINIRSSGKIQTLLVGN
To be noted: protein: recombinant; tags: N-terminal GST; dsDNA, one strand shown. The procedure, abridged:
as §1

Chain of SPIB (Q01892 whole entry, the tested form may be a part): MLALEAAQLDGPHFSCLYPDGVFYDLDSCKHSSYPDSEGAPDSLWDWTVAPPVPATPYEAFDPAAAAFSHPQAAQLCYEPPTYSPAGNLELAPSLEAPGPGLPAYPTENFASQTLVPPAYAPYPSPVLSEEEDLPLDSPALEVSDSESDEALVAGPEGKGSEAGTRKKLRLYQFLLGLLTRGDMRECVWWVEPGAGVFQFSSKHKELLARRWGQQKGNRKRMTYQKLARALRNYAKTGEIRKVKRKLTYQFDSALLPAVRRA
Chain of CRX (O43186 whole entry): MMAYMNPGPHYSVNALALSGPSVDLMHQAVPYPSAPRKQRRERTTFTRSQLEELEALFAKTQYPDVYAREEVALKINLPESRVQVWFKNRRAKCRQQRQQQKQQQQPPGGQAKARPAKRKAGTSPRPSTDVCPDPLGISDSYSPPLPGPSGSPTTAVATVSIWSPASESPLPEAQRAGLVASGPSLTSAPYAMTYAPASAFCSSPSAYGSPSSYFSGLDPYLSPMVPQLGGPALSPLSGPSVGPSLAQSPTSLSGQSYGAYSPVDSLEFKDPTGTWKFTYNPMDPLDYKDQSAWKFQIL
Chain of ELF4 (Q99607 whole entry): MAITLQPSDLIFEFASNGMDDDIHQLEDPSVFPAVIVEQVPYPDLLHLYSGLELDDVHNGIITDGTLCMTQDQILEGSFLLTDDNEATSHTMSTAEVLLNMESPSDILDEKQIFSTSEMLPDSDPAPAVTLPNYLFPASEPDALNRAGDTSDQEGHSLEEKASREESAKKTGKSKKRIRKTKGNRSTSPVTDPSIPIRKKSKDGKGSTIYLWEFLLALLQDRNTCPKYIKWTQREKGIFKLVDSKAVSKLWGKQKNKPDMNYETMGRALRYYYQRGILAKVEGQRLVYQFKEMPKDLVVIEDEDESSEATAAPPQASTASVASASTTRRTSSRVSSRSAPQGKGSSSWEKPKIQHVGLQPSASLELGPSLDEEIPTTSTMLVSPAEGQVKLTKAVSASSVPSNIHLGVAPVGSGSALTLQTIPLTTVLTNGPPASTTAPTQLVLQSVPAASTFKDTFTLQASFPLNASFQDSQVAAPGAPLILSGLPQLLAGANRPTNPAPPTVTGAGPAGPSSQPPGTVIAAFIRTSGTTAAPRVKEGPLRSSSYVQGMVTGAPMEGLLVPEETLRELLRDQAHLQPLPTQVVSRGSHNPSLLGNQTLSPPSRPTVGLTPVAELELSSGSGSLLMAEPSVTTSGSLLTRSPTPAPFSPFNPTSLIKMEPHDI
Chain of HSF1 (Q00613 whole entry): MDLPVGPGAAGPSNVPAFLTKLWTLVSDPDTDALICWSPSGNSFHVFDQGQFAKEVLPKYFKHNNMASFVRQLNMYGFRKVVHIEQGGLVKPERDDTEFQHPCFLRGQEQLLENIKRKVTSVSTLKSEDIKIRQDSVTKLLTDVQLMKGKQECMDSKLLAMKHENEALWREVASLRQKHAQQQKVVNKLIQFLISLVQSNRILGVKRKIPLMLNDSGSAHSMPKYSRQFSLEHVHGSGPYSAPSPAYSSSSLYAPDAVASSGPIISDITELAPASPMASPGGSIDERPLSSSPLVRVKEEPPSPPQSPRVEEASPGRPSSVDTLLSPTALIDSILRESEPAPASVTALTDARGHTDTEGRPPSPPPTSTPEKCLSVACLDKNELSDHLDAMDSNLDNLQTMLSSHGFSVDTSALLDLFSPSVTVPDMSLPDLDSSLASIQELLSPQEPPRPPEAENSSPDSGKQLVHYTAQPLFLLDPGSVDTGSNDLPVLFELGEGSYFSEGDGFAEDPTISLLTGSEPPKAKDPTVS

On to GATTCG, for which the binding signal was 1.04 fold enrichment (6-mer frequency, TF over GST control) in the assay with SPIB; 1.23 fold enrichment (6-mer frequency, TF over GST control) in the assay with HSF1; 1.16 fold enrichment (6-mer frequency, TF over GST control) with SPIC; 1.05 fold enrichment (6-mer frequency, TF over GST control) in the assay with ELF4; 1.02 fold enrichment (6-mer frequency, TF over GST control) in the assay with ETV2; 1.09 fold enrichment (6-mer frequency, TF over GST control) with ELF3. Besides, the binding signal with CRX was 1.06 fold enrichment (6-mer frequency, TF over GST control); with ETV1, 1.03 fold enrichment (6-mer frequency, TF over GST control); in the assay with ETV3L it was 1.06 fold enrichment (6-mer frequency, TF over GST control); with ETS2 it was 1 fold enrichment (6-mer frequency, TF over GST control); in the assay with SPDEF, 1 fold enrichment (6-mer frequency, TF over GST control); with ETV7 it was 1.01 fold enrichment (6-mer frequency, TF over GST control). For the same sequence, the binding signal with ETV3 was 1 fold enrichment (6-mer frequency, TF over GST control).
